# FLuc inh = inhibitors of firefly (Photinus pyralis) luciferase. P08659. purified P. pyralis luciferase, luminescence, biochemical. Potency, µM (top dose mostly 115 µM), hits mostly inhibitors. actives 2.5% (n = 76,000); also: nearly all actives have a fitted effect of over 65% in size
#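 Purified 10nM P. pyralis luciferase with 10uM D-luciferin and 10uM ATP in 50mM Tris acetate pH 7.5, 10mM Mg acetate, 0.01% Tween-20, 0.05% BSA. qHTS titration; luminescence read by CCD imager.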
# NIH3T3 tox = kills NIH 3T3 cells. NIH 3T3 viability, CellTiter-Glo ATP luminescence, 48-72 h. Potency, µM (highest dose often 96.7 µM), inactives show at the top dose activity change, negative = cytotoxicity, hits mostly inhibitors. actives 4.3% (n = 94,000). AID 1345082; also: nearly all actives have a fitted effect of over 55% in size
#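 Cytotoxicity is measured as loss of cellular ATP: NIH 3T3 cells (400/well) are exposed to compound for 48 or 72 hr at 37 °C, then CellTiter-Glo luminescence is imaged after 10 min at room temperature.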
# HEK293 tox = kills HEK 293 cells; AID 1345083; actives 6.6% (n = 94,000); HEK 293 viability, ATP luminescence (CellTiter-Glo), 48-72 h; Potency, µM (top dose mostly 115 µM), for inactives: at the top dose activity change, negative = cytotoxicity, hits mostly inhibitors; also: nearly all actives have a fitted effect of over 60% in size
#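 Viability of HEK 293 cells, plated at 250 cells/well, was judged by cellular ATP after compound treatment for 48 or 72 hr. Luminescence was imaged 10 min after CellTiter-Glo addition at room temperature.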
# hNpr1 antagonist = human Npr1 receptor antagonism; P16066; HEK293 hNpr1 GloSensor cGMP, ANP-stimulated luminescence; Potency, µM (highest dose often 46.3 µM), for inactives: at the top dose activity change, negative = inhibition, hits mostly inhibitors; actives 1.6% (n = 76,000); calls by dose curve; also: nearly all actives have a fitted effect of over 60% in size
# Target sequence (P16066 whole entry, looked up): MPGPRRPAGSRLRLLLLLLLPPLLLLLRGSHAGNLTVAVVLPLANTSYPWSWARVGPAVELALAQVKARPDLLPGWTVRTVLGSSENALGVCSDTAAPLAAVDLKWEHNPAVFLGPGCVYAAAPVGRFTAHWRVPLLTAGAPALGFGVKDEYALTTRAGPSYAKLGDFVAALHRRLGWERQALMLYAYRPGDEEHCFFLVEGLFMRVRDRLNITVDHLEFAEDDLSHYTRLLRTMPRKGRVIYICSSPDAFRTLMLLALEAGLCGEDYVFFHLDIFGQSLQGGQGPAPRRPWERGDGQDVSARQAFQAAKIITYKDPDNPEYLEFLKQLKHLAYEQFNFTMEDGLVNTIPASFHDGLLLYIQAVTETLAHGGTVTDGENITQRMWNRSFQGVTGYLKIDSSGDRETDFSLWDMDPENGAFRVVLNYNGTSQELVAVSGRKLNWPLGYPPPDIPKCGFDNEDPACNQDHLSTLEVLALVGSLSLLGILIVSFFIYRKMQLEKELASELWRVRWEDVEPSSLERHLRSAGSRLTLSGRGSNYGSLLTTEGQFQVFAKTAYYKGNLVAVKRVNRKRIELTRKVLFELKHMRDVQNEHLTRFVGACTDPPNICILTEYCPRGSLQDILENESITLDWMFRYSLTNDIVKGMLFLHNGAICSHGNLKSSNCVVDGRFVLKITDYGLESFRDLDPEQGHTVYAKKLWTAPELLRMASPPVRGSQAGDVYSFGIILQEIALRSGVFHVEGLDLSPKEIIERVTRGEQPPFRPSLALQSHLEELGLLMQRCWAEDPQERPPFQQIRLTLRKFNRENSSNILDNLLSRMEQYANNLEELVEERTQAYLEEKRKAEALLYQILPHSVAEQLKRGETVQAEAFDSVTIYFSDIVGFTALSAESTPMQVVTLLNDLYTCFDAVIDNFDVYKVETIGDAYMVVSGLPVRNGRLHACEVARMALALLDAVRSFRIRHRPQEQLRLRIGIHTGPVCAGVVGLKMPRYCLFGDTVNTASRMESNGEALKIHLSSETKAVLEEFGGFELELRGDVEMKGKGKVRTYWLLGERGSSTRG
#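 Compound pre-incubated 30 min at room temperature on GloSensor-loaded HEK293 cells stably carrying hNpr1 and the pGS-40F cGMP biosensor. Stimulation uses hNppA at 0.1 nM final; luminescence is taken at baseline and 20 min post-agonist.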
# SNCA expr inh = inhibitors of alpha-synuclein (SNCA) gene expression. HEK-293 SNCA-luciferase knock-in, luminescence, 24 h. actives 0.17% (n = 140,000). Potency, µM (highest dose often 57.2 µM), for inactives: top-dose activity change, negative = inhibition, hits mostly inhibitors;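 also: plate controls were DMSO cells for no effect and cell-free wells for full effect; nearly all actives have a fitted effect of over 45% in size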
# SNCA viab count = counter-screen for SNCA expression inhibitors: cell viability. HEK-293-SNCA-luc viability, GF-AFC fluorescence, 24 h. Potency, µM (series often up to 57.1 µM), without a hit: at the top dose activity change, negative = cytotoxicity, actives largely listed as cytotoxic. actives 0.12% (n = 150,000);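 also: 0% = DMSO-treated cells and -100% = medium-only wells without cells; nearly all actives have a fitted effect of over 30% in size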
#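 Cytotoxicity counterscreen: after 24 h compound treatment of genome-edited SNCA-luciferase HEK-293 cells, live-cell protease substrate GF-AFC read by fluorescence after 30 min; activity scaled between DMSO (0%) and medium-only (-100%), curves Hill-fitted.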
# Starred values were filed as active, the others as inactive; i = inactive; ? = inconclusive; . = no result given; ! = a repeat was not active; [ ] = dose if it differs, or a comment. An excerpt weighted towards active compounds, which were near 7.2% of everything screened. Unless noted, calls follow the shape of the dose curve; as a rule, active = well fitted curve in the direction sought with a large enough effect; inconclusive = small, poorly fitted or top-dose-only effect, or another doubt; inactive = no such curve, though single readings can be large; an effect the other way counts as inactive or inconclusive. Unless noted, % is scaled to controls: 0 for no effect and ±100 for the full control effect; potency is read from the fitted curve at half-maximal effect.
SMILES,FLuc inh,NIH3T3 tox,HEK293 tox,hNpr1 antagonist,SNCA expr inh,SNCA viab count
CC(=O)N1CCN(Cc2ccc(-c3cnc4c(OCc5ccccc5)nccn34)cc2)CC1,?,31.6µM*,39.8µM*,-87.6%,18.8%,-9.1%
CN1CCC(N2CCC(CN(Cc3ccncc3)C(=O)c3cnc[nH]3)CC2)CC1,i,-16.4%,-7.9%,2.4%,-1.1%,6.9%
Cc1ccc(CNC(=O)c2ccc(NC(=O)N3CCSc4ncccc43)cc2)cc1,.,.,.,.,-28.3%,3.5%
COCC(=O)N1CCN(c2nccc(Nc3ccccc3F)n2)CC1,.,-19.7%,1.9%,.,28.3%,4.4%
COC(=O)C1=COC(O[C@@H]2O[C@H](CO)[C@@H](O)[C@H](O)[C@H]2O)/C(=C\COC(=O)/C=C/c2ccccc2)C1CC(=O)OCCc1ccc(O)cc1 (stereo partly specified),.,.,.,.,.,-12.1%[23.9 µM]
CC1(C)CC[C@]2(C(=O)O[C@@H]3O[C@H](CO)[C@@H](O)[C@H](O)[C@H]3O)CC[C@]3(C)C(=CCC4[C@@]5(C)CC[C@H](OC6OC(C(=O)O)C(OC7OC(CO)C(O)C(O)C7O)C(O)C6O)C(C)(C)C5CC[C@]43C)C2C1 (stereo partly specified),.,.,.,.,.,-28.8%[12.5 µM]
COc1ccc(C(=O)Nc2ccc(-c3noc([C@@H]4CCCN4Cc4ccncc4)n3)cn2)cc1,?,?,?,12.6µM*,3.1%,-21.3%
COc1ccc(Nc2ccnc(N3CCC(NC(=O)NC4CCCC4)CC3)n2)cc1,.,?,?,.,?,-4.8%[12.5 µM]
Cc1cc2cccc(C(=O)N[C@H]3CCOC[C@H]3C3CCOCC3)c2o1,i,-3.9%,-0.7%,-1.4%,-24.6%,-14.4%
CC(C)CNC(=O)c1ccc2c(c1)C1(CCN(C)C1)CN2CC1CC1 (stereo unspecified),i,?,?,-1.1%[70.6 µM],15.2%[87.6 µM],6.0%[87.6 µM]
C=CCOc1c(OC)ccc2c1CN(C1CCCC1)C(=O)CCN2CC(O)COc1ccccc1 (stereo unspecified),.,39.8µM*,?,.,.,.
COc1cc(F)ccc1-c1nccc2c(=O)cc(N3CCOCC3)oc12,i,44.7µM*,-6.4%[172 µM],1.6%[70.6 µM],31.2%[87.6 µM],-6.1%[87.6 µM]
CN1CCCCCCN(C(=O)c2cccs2)[C@H]2CCC[C@H]2C1=O,i,0.0%,-20.7%,0.4%,-8.4%,4.1%
COc1ccc(-c2cc(N3CCC(NC(=O)c4cccs4)CC3)n[nH]2)cc1,i,?,?,-24.9%,0.8%,-14.8%
C[C@H](NCc1ccc2c(c1)nc(NC(=O)c1ccc(-c3cn[nH]c3)s1)n2CCc1ccccc1)C(C)(C)C,.,.,.,.,6.81µM*,?
O=C1c2cnc(-c3ccccc3)nc2OCCN1Cc1ccc(F)cc1F,i,-33.5%[138 µM],112µM*,-14.6%[70.6 µM],127.3%[87.6 µM],3.1%[87.6 µM]
O=C(NCc1ccc(F)cc1)C1CCCN(Cc2cccc(-c3ccsc3)c2)C1 (stereo unspecified),.,?,?,.,-9.8%,-5.9%
O=C(NC1CCN(c2cc(C(F)(F)F)ncn2)CC1)c1cccc(Cl)c1,i,?,?,-21.3%,13.7%,-19.3%
C#Cc1cccc(C(=O)N2CCC(Cc3ccc(Cl)cc3)(C(=O)OCC)CC2)c1,i,20µM*,?,-4.7%,-5.7%,6.0%
Cc1nc(C2CCCN(C(=O)C(C)(C)N)C2)cc(N2CCCC2)n1 (stereo unspecified),i,4.7%,0.8%,3.1%,-26.3%,0.5%
Fc1ccc(CN2CC[C@H](c3nc4ccccc4s3)C2)cc1F,44.7µM*,?,100µM*,-5.7%[70.6 µM],98.9%[87.6 µM],-1.5%[87.6 µM]
CN(C)c1nccnc1OC1CCN(C(=O)C2CCCCC2)C1 (stereo unspecified),?,-8.1%,?,2.6%,198.8%,-8.6%
Cn1ncc2c(C(=O)NCc3cccnc3)cc(-c3cccc(C(F)(F)F)c3)nc21,.,?,50.1µM*,.,?,?
COc1ccc(-c2nc(C3CC3)nc3c2CN([S+](=O)([O-])c2cccs2)CC3)cc1,.,?,-28.1%,.,-7.8%,-10.5%
O=C(CCC1CCCCC1)N1CC2CC(C1)[C@H]1CCCC(=O)N1C2 (stereo partly specified),i,i,6.9%,6.2%,-23.7%,-14.5%
SMILES,FLuc inh,NIH3T3 tox,HEK293 tox,hNpr1 antagonist,SNCA expr inh,SNCA viab count
Cc1nc(-c2cccc(Cl)c2)n(CC(=O)Nc2cccc(C(C)C)c2)c(=O)c1CCO,i,25.1µM*,?,-7.7%,?,?
Cc1nc(-c2ccc(Cl)cc2)n(Cc2ccc(F)c(F)c2)c(=O)c1CCO,i,?,44.7µM*,-22.9%,-13.1%,3.7%
Fc1ccc(OC2CN(Cc3ccccc3)C2)cc1F,.,-16.1%[138 µM],-26.9%[172 µM],.,4.8%[87.6 µM],5.6%[87.6 µM]
COC(=O)C1=C(C)N=C2SC=C(CC(=O)N(C)Cc3ccco3)N2C1c1cccc(Cl)c1 (stereo unspecified),i,?,25.1µM*,?,0.1%,16.6%
Cc1ccc(Nc2ccnc(N3CCCC(C(=O)NCC(F)F)C3)n2)cc1 (stereo unspecified),.,39.8µM*,44.7µM*,.,-12.0%,8.1%[12.5 µM]
Cc1cc(-c2nccc3c(=O)cc(N(C)C)oc23)ccn1,i,?,-6.0%[230 µM],1.0%[70.6 µM],44.9%[87.6 µM],6.0%[87.6 µM]
CN1CCC(NC(=O)C2(C)CN(Cc3ccccc3)Cc3ccc(Nc4ccccc4)nc32)CC1 (stereo unspecified),i,15.8µM*,17.8µM*,-3.0%,-17.6%,-26.9%
CC(C)N1C(=O)CO[C@H]2CCN(Cc3ccccc3)CC[C@@H]21,i,?,?,?,-3.8%[87.6 µM],2.8%[87.6 µM]
COc1cccc(CN2C(=O)OC3(CCN(C(=O)c4ccn(C)n4)CC3)C2(C)c2cccnc2)c1 (stereo unspecified),i,35.5µM*,-21.2%,1.0%,35.9%,3.0%
CN(C)C[C@@H]1CN(C2CCOCC2)C[C@H]1NC(=O)c1cc2ccccc2[nH]1,i,?,31.6µM*,-18.6%,0.5%,-9.0%
O=S(=O)(Cc1ccccc1)N1CCC(OC2CCN(Cc3ccccc3)CC2)CC1,i,?,?,-3.6%,-0.1%,-6.9%
CC(=O)NC1(C)CCN(Cc2ccc(-c3ccccc3OCc3ccccc3)cc2)C1 (stereo unspecified),?,31.6µM*,31.6µM*,-4.2%[70.6 µM],0.0%[87.6 µM],-19.6%[87.6 µM]
CN1CCC2(C1)CN(CC1CCOCC1)c1ccc(C(=O)NCCOc3ccccc3)cc12 (stereo unspecified),i,31.6µM*,?,-0.9%,-15.3%,5.6%
CN(C(=O)c1ccc2cccc(F)c2n1)C1CCCN(CCCc2ccccc2)C1 (stereo unspecified),i,?,?,15.4%,59.6%,-9.4%
